# Rango dissoc inh: inhibition of RanGTP-driven Rango-importin beta dissociation. Biochemical FRET Rango-importin beta, RanGTP-induced dissociation. Potency, µM (top dose mostly 46.1 µM), for the others: at the highest dose activity change, negative = inhibition. 340,000 tested, 0.071% active. AID 540253; calls by dose curve; further: % of control where 0% means no effect; nearly all actives have a fitted effect of over 45% in size
#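 Two FRET readings bracket the reaction: one 5 min after compound meets Rango–importin beta, another 45 min after RanGTP-RCC1 (0.6 uM Ran, 0.2 uM RCC1, 2 mM GTP) is added. Only the second defines inhibition.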
# TDP1 inh: blocks human tyrosyl-DNA phosphodiesterase 1; AID 485290; 350,000 tested, 0.28% active; Q9NUW8; Potency, µM (titrated, usually from 130 µM), for the others: top-dose activity change, negative = inhibition, most hits filed as inhibitors; recombinant TDP1, AlphaScreen DNA substrate cleavage; further: on the % scale 0 is the no-effect control and ±100 the full control effect; nearly all actives have a fitted effect of over 40% in size
# Target sequence (Q9NUW8 whole entry, looked up): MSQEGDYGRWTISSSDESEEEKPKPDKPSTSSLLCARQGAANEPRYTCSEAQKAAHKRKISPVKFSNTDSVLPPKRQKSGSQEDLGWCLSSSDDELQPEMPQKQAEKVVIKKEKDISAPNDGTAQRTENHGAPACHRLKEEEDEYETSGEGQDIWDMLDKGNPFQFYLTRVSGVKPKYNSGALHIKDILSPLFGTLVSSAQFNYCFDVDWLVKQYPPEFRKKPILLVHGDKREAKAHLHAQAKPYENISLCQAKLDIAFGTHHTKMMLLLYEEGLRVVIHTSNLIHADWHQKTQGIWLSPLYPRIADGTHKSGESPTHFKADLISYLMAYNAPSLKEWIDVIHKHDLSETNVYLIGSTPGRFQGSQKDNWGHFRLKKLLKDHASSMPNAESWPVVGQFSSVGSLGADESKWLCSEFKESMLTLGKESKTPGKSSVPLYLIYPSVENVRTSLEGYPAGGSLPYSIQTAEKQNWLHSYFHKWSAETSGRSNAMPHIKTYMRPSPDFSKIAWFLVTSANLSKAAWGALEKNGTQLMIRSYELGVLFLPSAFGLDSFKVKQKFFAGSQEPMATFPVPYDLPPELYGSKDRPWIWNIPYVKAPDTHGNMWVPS
#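 Here, a 5' biotin and 3' phosphotyrosine-FITC DNA oligonucleotide reports Tdp1 activity: intact substrate bridges AlphaScreen beads, while cleavage leaves a 3' phosphate and drops signal. All incubations at room temperature.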
# ALOX12 inh: ALOX12 (human) lipoxygenase inhibition | purified 12hLO, xylenol orange hydroperoxide absorbance | Potency, µM (doses to about 108 µM), for the others: top-dose activity change, negative = inhibition, most hits filed as inhibitors | 580,000 tested, 1.1% active; further: on the % scale 0 is the no-effect control and ±100 the full control effect
#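 Purified human 12hLO (150 nM final) in 25 mM Hepes, 0.01% Triton X-100, pH 7.0 was preincubated 15 min at room temperature with compound. Then 40 uM arachidonic acid was added, 30 min. Hydroperoxide was read by Fe-XO absorbance ratio 573/405 nm.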
# TSG101-PTAP inh: blocks PTAP/TSG101 interaction to inhibit HIV-1 budding | Q99816 | 340,000 tested, under 10 active | Fluorescence polarization, FITC-PTAP peptide / Tsg101 binding | AID 493005 | Potency, µM (titrated, usually from 115 µM), for inactives: top-dose activity change, negative = inhibition, actives largely listed as inhibitors; active means well fitted inhibition curve with a large enough effect in the main read-out, with a control signal flat, not every such curve was filed as active; inconclusive means small, poorly fitted or top-dose-only effect, or effect the other way, or a change in a side signal; inactive means no such curve, though single readings can be large or run the other way; further: % of control where 0% means no effect
#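 Compounds were pin-transferred onto Tsg101 binding domain (10 uM final) in HEPES pH 7.5 buffer, then FITC-PTAP peptide was added at 50 nM final. After 20 min at RT, polarization reported peptide displacement across a qHTS concentration series.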
# Rango complex inh: inhibitors of Rango-importin beta complex formation | Q14974 | Rango CFP/YFP FRET sensor + importin beta, 45 min | Potency, µM (highest dose often 92.2 µM), inactives show top-dose inhibition of complex formation | 340,000 tested, 0.031% active | AID 540263; calls by dose curve;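 further: 0% = DMSO wells and 100% = buffer wells lacking importin beta; nearly all actives have a fitted effect of over 15% in size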
#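 FRET biosensor (snurportin 1 IBB flanked by EYFP and cerulean), 50 nM, with compound 5 min, then 0.125 microM importin beta in PBS, 1 mM DTT, 0.02% Tween-20, 0.1% BSA. CFP/YFP ratio read after 45 min at room temperature; pre-read flags interference.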
# ClpP mod: qHTS Assay for Activators of ClpP; ATP-dependent Clp protease proteolytic subunit (Bacillus subtilis (strain 168)), P80244; Potency, µM (top dose mostly 57.5 µM), for inactives: top-dose activity change, negative = active; 340,000 tested, 1.9% active; purified B. subtilis ClpP, FRET peptide cleavage, 20 min; active means well fitted falling curve with a large enough effect; inconclusive means small, poorly fitted or top-dose-only effect; inactive means no such curve, though single readings can be large or run the other way; further: the source files actives as falling curves though it sought activators and does not explain the sign; nearly all actives have a fitted effect of over 65% in size
#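 Buffer: 100 mM Tris/HCl pH8, 100 mM KCl, 0.05% low protease BSA, 2.5% glycerol, 0.01% Tween-20. ClpP 10 microg/mL final; 20 min RT; delta FRET normalized to ADEP and DMSO controls.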
# An asterisk follows results filed as active; ? = inconclusive; . = no result given; ! = not confirmed by another sample; [ ] = another dose, or the depositor's remark. An excerpt weighted towards active compounds, which were near 2.4% of everything screened. Unless noted, the call rests on the fitted dose curve; in most records, active means well fitted curve in the direction sought with a large enough effect; inconclusive means small, poorly fitted or top-dose-only effect, or another doubt; inactive means no such curve, though single readings can be large; an effect the other way counts as inactive or inconclusive. Potency means the concentration at half of the fitted maximal effect.
SMILES,Rango dissoc inh,TDP1 inh,ALOX12 inh,TSG101-PTAP inh,Rango complex inh,ClpP mod
COc1cc(OC)c(C2Nc3c(C)cccc3-c3cc(C)nn32)cc1OC (stereo not drawn),.,2%,-7%,.,.,?
Cc1cc(C)c2nc(NNC(=O)c3ccc(S(=O)(=O)N4CC(C)CC(C)C4)cc3)sc2c1 (stereo not drawn),-8%,9%,6.3µM*,-4%,0%,-5%
CCn1nc(C)c(/C=N/NC(=O)c2ccc3c(c2)c(C)c(C)n3Cc2ccccc2)c1C,21%,12%,4%,-9%,?,10µM*
S=c1[nH]nc(COc2ccc(Cl)cc2Cl)n1-c1ccccc1,-32%,.,?,-8%,1%,1%
CCOC(=O)C(O)c1ccccc1 (stereo not drawn),.,.,-15%[22.9 µM],.,.,.
CC(C)(CNC(=O)c1ccc([N+](=O)[O-])c(Cl)c1)CNC(=O)c1ccc([N+](=O)[O-])c(Cl)c1,0%,8%,12%,-3%,0%,16µM*
CCOc1cc(C2/C(=C(\O)c3ccc(Cl)cc3)C(=O)C(=O)N2c2cc(C)on2)ccc1O (stereo not drawn),.,.,16µM*,.,.,.
CCOC(=O)c1cc(-c2ccco2)nc2c1c(C)nn2-c1ccccc1,14%,2%,35µM*!,-3%,?,-5%
O=C(N/N=C/c1cccc(F)c1)c1cc(-c2ccco2)nc2ccccc12,-8%,.,-14%[57.4 µM],-4%,-3%,32µM*
CCOc1ccc(CCNC(=O)c2cnc3sc(N4CCCCC4)nn3c2=O)cc1,.,5%,-3%,.,.,-9%
COc1ccc(C(=O)N2CCN(C)C(C)C2)cc1OC1CCN(C(C)=O)CC1 (stereo not drawn),21%,0%,458%,-1%,0%,0%
Cc1onc(-c2ccccc2)c1C(=O)NCc1ccc2c(c1)OCO2,-17%,-7%,2%,-2%,-4%,0%
Cc1ccc(-n2nc3c(c2NC(=O)c2ccco2)CS(=O)C3)c(C)c1 (stereo not drawn),-12%,.,?,-3%,0%,25µM*
Cc1ccc(Cn2c(CCCOc3ccc(Cl)cc3Cl)n[nH]c2=S)cc1,.,.,16µM*,.,.,.
Clc1cnccc1CN1CC(CNc2ccccc2)C2(C1)CN(c1ccccc1)C2 (stereo not drawn),.,.,27%[176 µM],.,.,.
Cc1ccc(NC(=O)Cn2c(O)c(N=NC(N)=O)c3ccccc32)cc1,-1%,1%,-13%,1%,-2%,.
COc1ccccc1-c1ccccc1CN1CCC(C)(NC(C)=O)C1 (stereo not drawn),.,.,2%[176 µM],.,.,.
O=C(c1ccc(N2CCOCC2)nc1)N1CCCC(c2ccccc2)CC1 (stereo not drawn),.,.,-21%,.,.,.
Cc1ccc2c(CN(C)CCOc3ccc(Cl)cc3)cc(=O)oc2c1,.,.,35µM*,.,.,.
N#Cc1c(/N=C/c2ccccc2)oc(-c2ccccc2)c1-c1ccccc1,-4%,3%,?,-8%,-3%,35µM*
Cc1ccc(C2C(C(=O)c3ccco3)=C(O)C(=O)N2c2nnc(C)s2)cc1 (stereo not drawn),?,-15%,?,-9%,?,-1%
C#CCNC(=O)C1CN(c2cccc(Cl)c2)C(=O)N1 (stereo not drawn),.,.,50µM*!,.,.,.
Cc1ccc(S(=O)(=O)Nc2ccc(Cl)c(C(=O)O)c2)cc1,.,.,-13%,.,.,.
Fc1ccccc1-c1nc(N2CCCC2)c2ccccc2n1,.,.,15%,.,.,.
COc1ccccc1-c1cc(C(=O)O)c2cc(C)cc(C)c2n1,.,.,28µM*,.,.,.
Nn1c(Cc2ccc(Br)cc2)n[nH]c1=S,-8%,8%,28µM*,-2%,-2%,.
COc1ccc(C2CC(=O)N3CN(Cc4ccccc4)CSC3=C2C#N)c(OC)c1 (stereo not drawn),.,.,5.6µM*,.,.,.
